High-throughput results (PubChem BioAssay)
Only a sample is shown.
aSyn UTR act – Activators via SNCA 5'UTR binding, MLPCN; actives 7.1% (n = 300,000); AID 1814; alpha-synuclein 5'UTR reporter, activators screen; activity score, % (tested at 7.5 µM), hits read low; in the data active = activity score below about -60%
Large screens that a line does not name were inactive.

CN(C)c1ccc(N=Cc2nc(-c3ccccc3)oc2OC(=O)c2cccc(Br)c2)cc1	aSyn UTR act -166
COCC1CCN(Cc2nc(-c3ccc4c(c3)OCO4)no2)C1 (stereo not drawn)	aSyn UTR act -114
COc1ccc2c(c1OC)C(=O)N(c1cccc(C)c1)C2	aSyn UTR act -114.4
COc1ccc2nc(SCC(=O)C(C)(C)C)[nH]c2c1	aSyn UTR act -134
Cn1cccc1C(=O)NNC(=O)c1ccccc1Br	aSyn UTR act -97
O=C(Cn1nnc2ccccc21)c1ccc(Br)cc1	aSyn UTR act -82
c1ccc(-c2cc3c(ccc4nonc43)nn2)cc1	aSyn UTR act -96
O=[N+]([O-])c1ccc(-c2csc(NN=C3CCCC3)n2)cc1	aSyn UTR act -177.0
CC(C)(C)c1ccc(C(=O)NCc2ccc(Cl)cc2)cc1	aSyn UTR act -75
COc1ccc(C(=O)/C(=C\c2ccco2)N2C=CC=CC2=C(C#N)C#N)cc1	none
CC1N(C)c2cc(NC(=O)c3ccco3)ccc2C1(C)C (stereo not drawn)	aSyn UTR act -81
CCOc1ccc(-c2cc(C(=O)NN)[nH]n2)cc1	aSyn UTR act -68.6
COc1ccc(NC(=O)Nc2nccs2)cc1	aSyn UTR act -94
CC(C)NC(=O)N1CCCN(c2nc3ccc(Cl)cc3s2)CC1	aSyn UTR act -62
Clc1cccc(/C(Cc2nc3ccccc3[nH]2)=N\Nc2ccccc2)c1	aSyn UTR act -64
Cc1ccc(NC(=O)CNCc2ccccc2Cl)cc1S(=O)(=O)N(C)C	aSyn UTR act -72
Fc1ccc(CSc2nnc(-c3cccs3)o2)cc1	aSyn UTR act -88.3
c1ccc2oc(SCc3nc4ccccc4s3)nc2c1	aSyn UTR act -149
CCC(=O)Nc1cccc(-c2cn3ccccc3n2)c1	aSyn UTR act -89
O=C(NC1CCCCC1)c1cc2nc3c(c(C(F)(F)F)n2n1)CCCC3	aSyn UTR act -136
Cc1c(C(=O)N2CCOCC2)sc2nc(-c3ccccc3)cn12	aSyn UTR act -123
COc1ccc(-c2nn(-c3ccccc3)cc2/C=N/N2C(=O)CSC2=S)cc1	aSyn UTR act -83
Clc1cccc2sc(-c3nnc(-c4ccccc4)o3)c(Cl)c12	aSyn UTR act -137
Cc1cccc(C(=O)NNC(=O)c2ccccc2O)c1	aSyn UTR act -76
CC(C)(C)C(=O)/C(=C\c1ccc([N+](=O)[O-])cc1)n1cncn1	aSyn UTR act -277
N#C/C(=C\c1cc(Cl)c(OCc2ccc(Cl)cc2)c(Cl)c1)C(N)=O	aSyn UTR act -142.7
Nc1ccccc1NC(=O)c1ccccc1	aSyn UTR act -154.1
C=CCN=C(NC#N)SCC(=O)c1cccc(OC)c1	aSyn UTR act -104.2
O=C1CCCc2c1sc1nc3n(c(=O)c21)CCCCC3	aSyn UTR act -107
COC(=O)c1ccc(-c2ccc(/C=N/N3C(=O)C4C5C=CC(CC5)C4C3=O)o2)cc1 (stereo not drawn)	aSyn UTR act -191
Cc1ccccc1OCc1nnc(SCC(=O)Nc2ccc3nc(SCC(=O)Nc4ccccc4)sc3c2)n1C	aSyn UTR act -70.1
COc1ccc2c(=O)c(C(=O)NCCc3ccccc3)c[nH]c2c1	aSyn UTR act -169
Cc1ccc(-c2nsc3c(N4CCC(C(N)=O)CC4)ncnc23)cc1	aSyn UTR act -99.5
O=C1C(C=NCc2cccnc2)=C(O)c2ccccc21	aSyn UTR act -186
CN(C)S(=O)(=O)c1cccc(NC(=O)c2ccc3c(c2)OCCO3)c1	aSyn UTR act -119
O=C(Nc1ccccc1)c1cc2ccc3ccccc3c2s1	aSyn UTR act -90
COc1ccc(C(=O)CC(=O)c2ccccc2O)cc1	aSyn UTR act -218
CCN(CC)C(=O)CSc1nc(N)c2c3c(sc2n1)CC(C)CC3 (stereo not drawn)	aSyn UTR act -85
c1cc2c(cc1C1=NNC(=NC3CC3)SC1)OCCO2	none
C=CCNS(=O)(=O)c1nc(C)c(Cl)c(C)c1C#N	aSyn UTR act -110
Nc1ccc(-c2nc3ncccc3o2)c(O)c1	aSyn UTR act -176
CC1=NN(c2cccc(C(=O)O)c2)C(=O)/C1=C\C=C/c1ccccc1	aSyn UTR act -64
C=CCn1cc(/C=N/Nc2nc3ccccc3[nH]2)c2ccccc21	aSyn UTR act -195
O=C(Nc1nccs1)c1cccc(NC(=O)C(F)(F)F)c1	aSyn UTR act -86
COc1ccc(CCNC(=O)c2ccccc2)cc1	aSyn UTR act -64
O=C(Nc1nccs1)c1ccc(-c2ccccc2[N+](=O)[O-])o1	aSyn UTR act -135
CC(C)NC(=O)c1ccc2c3n(nc2c1)-c1ccccc1CO3	none
Oc1c(CN2CCCCC2)cc(COCc2ccccc2)c2cccnc12	none
CC1=NN(C(N)=S)C(=O)C1N=Nc1ccc(Br)cc1 (stereo not drawn)	aSyn UTR act -115
CC1CC(C)CN(C(=O)c2cc3cc(Br)cc(Br)c3o2)C1 (stereo not drawn)	aSyn UTR act -121
CC1(C)CC(=O)c2cnc(N3CCc4ccccc43)nc2C1	aSyn UTR act -118
Clc1ncccc1-c1nc2ccccc2s1	aSyn UTR act -149
O=C(Nc1cccc(NC(=O)c2ccc(-c3ccc(Br)cc3)o2)c1)c1ccco1	aSyn UTR act -95
Nc1nc(-c2nc3ccccc3[nH]2)cs1	aSyn UTR act -86
Cc1cnc(C(=O)NCCc2ccc(Cl)cc2)cn1	aSyn UTR act -114.3
